This is a sample that favours compounds with a hit; in the whole collection about 15% have one here.
Gal4-VP16 FLuc: counter-screen for ROR gamma inhibitors: Gal4-VP16 reporter; Drosophila S2 Gal4-VP16 UAS-luciferase, luminescence, 20 h; Potency, µM (top dose mostly 53.6 µM), actives largely listed as inhibitors; hit rate 3.5% among 310,000; AID 2546;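 further: Gal4-VP16 expression switched on by copper sulfate through the metallothionein promoter; nearly all actives have a fitted effect of over 50% in size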
ALOX12 inh: inhibitors of human 12S-lipoxygenase ALOX12; hit rate 1.1% among 580,000; Potency, µM (doses to about 108 µM), usual class: inhibitors; P18054; purified 12hLO, xylenol orange hydroperoxide absorbance
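Purified human 12hLO (150 nM final) in 25 mM Hepes, 0.01% Triton X-100, pH 7.0 was preincubated 15 min at room temperature with compound. Then 40 uM arachidonic acid was added, 30 min. Hydroperoxide was read by Fe-XO absorbance ratio 573/405 nm.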
ELG1 repair inh: inhibitors of ELG1-dependent DNA repair in HEK293T cells; HEK293T ELG1-luciferase reporter, luminescence, 16 h; DNA damage induced by 5-fluorouridine; Potency, µM (doses to about 46.1 µM), hits mostly inhibitors; hit rate 2.3% among 330,000; AID 504467; further: nearly all actives have a fitted effect of over 55% in size
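Overnight (16 hr) co-exposure of 2,000 cells/well to 5-fluorouridine and compound at 37 °C preceded detection. Luciferase was quantified via ONE-Glo luminescence; loss of signal denotes inhibition.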
RORg inh: blocks mouse ROR gamma transcriptional activity; Drosophila S2 Gal4-RORgamma UAS-luciferase reporter, 20 h; Potency, µM (doses to about 53.6 µM), most hits filed as inhibitors; hit rate 5.4% among 310,000; AID 2551; further: nearly all actives have a fitted effect of over 60% in size
Target sequence (P51450 whole entry, looked up, the tested form may be a part): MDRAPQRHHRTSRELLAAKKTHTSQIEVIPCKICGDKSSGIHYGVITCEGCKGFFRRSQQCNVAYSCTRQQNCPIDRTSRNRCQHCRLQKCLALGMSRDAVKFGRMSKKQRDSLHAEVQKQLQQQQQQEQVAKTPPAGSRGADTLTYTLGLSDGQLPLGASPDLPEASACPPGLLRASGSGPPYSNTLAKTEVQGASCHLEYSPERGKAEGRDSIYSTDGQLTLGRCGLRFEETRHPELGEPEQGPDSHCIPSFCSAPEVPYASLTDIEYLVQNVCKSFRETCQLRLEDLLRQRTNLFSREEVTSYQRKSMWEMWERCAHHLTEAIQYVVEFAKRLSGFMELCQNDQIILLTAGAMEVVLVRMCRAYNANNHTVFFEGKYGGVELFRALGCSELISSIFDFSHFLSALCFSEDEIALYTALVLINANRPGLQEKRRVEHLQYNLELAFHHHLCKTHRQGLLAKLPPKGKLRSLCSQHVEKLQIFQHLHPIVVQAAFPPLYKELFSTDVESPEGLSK
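Schneider cells (Drosophila), stable Gal4 DBD–ROR gamma + UAS-luc; 1 hr cmpd preincubation; Cu2+ induction 700 uM final; 20 hr ambient; luminescence.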
TDP1 cell CPT: growth inhibition of DT40 Tdp1-/-;hTDP1 cells with camptothecin (screen for TDP1 inhibitors); AID 686979; chicken DT40 Tdp1-/-;hTDP1 cells + 20 nM CPT, ATP luminescence, 48 h; hit rate 12% among 420,000; Potency, µM (doses to about 46.2 µM), most hits filed as inhibitors; further: nearly all actives have a fitted effect of over 55% in size
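Chicken DT40 Tdp1-/- cells complemented with human TDP1, 400 cells/well, exposed to compounds plus 20 nM camptothecin for at least 48 h at 37 C; viability read as ATP content by CellTiter-Glo luminescence.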
TDP1 cell noCPT: qHTS for Inhibitors of human tyrosyl-DNA phosphodiesterase 1 (TDP1): qHTS in cells in absence of CPT; Potency, µM (doses to about 46.2 µM), actives largely listed as inhibitors; hit rate 15% among 420,000; DT40 Tdp1-/- hTDP1 cells, no CPT, ATP luminescence, 48 h; AID 686978, 2013; further: nearly all actives have a fitted effect of over 55% in size
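Cells were dispensed at 400 per well, compounds added by pin tool, plates incubated ≥48 hr at 37 °C, then CellTiter-Glo added for 30 min at room temperature before luminescence reading. Line: DT40 Tdp1-/- complemented with hTDP1; camptothecin omitted.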
Hits are given with their value; 0 = inactive; ? = inconclusive; - = no result given; [ ] = remark or other dose. The call rests on the fitted dose curve; in most records, active means well fitted curve in the direction sought with a large enough effect; inconclusive means small, poorly fitted or top-dose-only effect, or another doubt; inactive means no such curve, though single readings can be large; an effect the other way counts as inactive or inconclusive.

SMILES	Gal4-VP16 FLuc	ALOX12 inh	ELG1 repair inh	RORg inh	TDP1 cell CPT	TDP1 cell noCPT
COc1ccc(/C=C2\CCn3c2nc2cc(C(=O)O)ccc2c3=O)cc1O	0	0	?	0	0	0
CCC[C@@H]1C[C@@]1(CCC)C(NC(=O)OCc1ccccc1)c1ccc(-c2ccccc2)cc1 (some centres undefined)	0	-	-	0	-	-
CC1(C)C2CCC1(C)C(NC(=O)COC(=O)c1ccc(S(C)(=O)=O)c([N+](=O)[O-])c1)C2 (centres undefined)	-	-	-	-	5µM	5.6µM
Cc1ccc(-c2[nH]ncc2CNCc2ccccc2)cc1	-	0	-	-	11µM	18µM
CSC1CCCCC1(O)CSc1nc(-c2ccc(C)cc2)cc(-c2ccccc2)c1C#N (centres undefined)	-	0	-	-	-	-
CCC(CC)C(=O)Nc1cc(OC)c(OC)cc1C(=O)O	0	0	0	0	16.4µM	18.4µM
COc1ccc(CNC(=O)CCCn2nc(C)c3c(C)n(-c4ccccc4)nc3c2=O)cc1	0	0	0	0	0	?
COc1ccccc1-c1nnc(NC(=O)c2ccc(S(=O)(=O)N(C)C)cc2)o1	0.63µM	0	?	0.71µM	?	23µM
Cc1ccccc1NC(=O)NN	-	0	-	-	-	-
COc1ccc(NC(=O)Cn2cc(S(=O)(=O)Cc3ccc(F)cc3)c3ccccc32)cc1OC	-	50µM	-	-	?	?
Cn1cnc2c1c(=O)n(CCCSc1nc3ccccc3[nH]1)c(=O)n2C	-	0	-	-	-	-
C[C@@H]1CN(C(=O)c2ccc(F)cc2F)CC[C@@]1(O)C1CCOCC1	-	0	-	-	-	-
CC(C)(C)c1cnnn1-c1ccc(NC(=O)c2ccc3c(c2)OCO3)cc1	0	0	?	?	?	21µM
Cn1nc(C(=O)OCC(=O)c2ccc(C3CCCCC3)cc2)c2ccccc2c1=O	-	0	-	-	-	-
CC1(C)CCCC2(C)C1CCC1(C)OC(=O)CC12 (centres undefined)	-	0	-	-	-	-
CCOc1ccc(CNS(=O)(=O)c2ccc(-c3coc(C)n3)cc2)cc1	-	0	-	-	?	18.4µM
Cc1noc(C)c1C(=O)N1CCC2(CC1)CCN(c1cccc(-c3ccccc3)c1)CC2	?	0	-	?	?	4.6µM
CC(=NCCc1c(C)[nH]c2ccc(OC(F)(F)F)cc12)C1=C(O)CC(c2ccccc2)CC1=O (centres undefined)	0	0	?	0	4.61µM	3.26µM
COc1ccccc1Cc1c(-c2cccc(Cl)c2)nc2c(C)cc(Br)cn12	-	0	-	-	?	?
CC(C)C[C@H]1CN([C@@H](Cc2ccc(O)cc2)CN2CCC[C@H]2CN2C(=O)C(=O)NC[C@@H]2Cc2ccccc2)C(=O)C(=O)N1CC1CCCCC1	-	?	-	-	?	20.6µM
O=C(NCC(=O)N1CCN(S(=O)(=O)c2ccc3ccccc3c2)CC1)c1ccc2c(c1)OCO2	-	0	-	-	-	-
CCn1cc(CNC(=S)Nc2cccc(Cl)c2C)cn1	0	0	0	0	0	0
COc1ccc(-c2cc(N3CCCN(C(=O)C(C)c4ccccc4)CC3)n[nH]2)cc1 (centres undefined)	-	0	-	-	-	-
CC(=O)c1ccc(S(=O)(=O)N2CCN(C(=O)COc3cccc(-n4cnnn4)c3)CC2)cc1	-	0	-	-	-	-
C=CCOC(=O)C1=C(C)OC(N)=C(C#N)C1c1c(C)nn(-c2ccccc2)c1Cl (centres undefined)	0	?	0	0	?	9.2µM
SMILES	Gal4-VP16 FLuc	ALOX12 inh	ELG1 repair inh	RORg inh	TDP1 cell CPT	TDP1 cell noCPT
O=C(NCCn1ccn2nc(-c3ccc(F)cc3)cc2c1=O)c1ccc2c(c1)OCO2	-	0	-	-	-	-
Cc1cc(C2CCCN2C(=O)c2cc(C)c(C)c(S(N)(=O)=O)c2)on1 (centres undefined)	-	0	-	-	-	-
Cc1ccccc1CN1Cc2cccc3c2[C@H](C=CC3)CC1=O	-	-	-	-	11µM	10µM
CCN1C(=O)[C@H]2[C@@H](c3ccc(-c4ccccc4)c(OC)c3)N[C@@](CC(C)C)(C(=O)OC)[C@H]2C1=O	-	0	0	-	18µM	15µM
Cc1c(Cl)cccc1Nc1ncccc1C(=O)O	0	0	0	?	?	?
Cc1ccc(NC(=O)CN2C(=O)CC(c3ccc(F)cc3)=Nc3ccccc32)cc1F	-	0	-	-	12µM	12µM
CCOC(=O)c1[nH]cnc1C(=O)NCc1ccccc1	0	0	0	0	0	0
COc1ccccc1NC(=O)C(=O)NCC(c1ccco1)N1CCc2ccccc21 (centres undefined)	-	?	0	-	?	?
COc1ccc(NC(=O)COc2nc(CC(C)C)c3c(c2C#N)CCC3)c(OC)c1	-	0	-	-	-	-
Cc1ccc(-c2nc(CS(=O)CC(=O)NCc3ccc(Cl)cc3)c(C)o2)cc1 (centres undefined)	0	?	0	12.6µM	?	?
C/C(N)=C(/C#N)C(=O)COC(=O)c1cc(-c2ccc(Br)cc2)nc2ccccc12	?	0	?	0	15µM	9.2µM
CC1C(=O)CC(c2ccc([N+](=O)[O-])cc2)NC1c1ccc([N+](=O)[O-])cc1 (centres undefined)	0	0	?	0	?	?
CCc1cccc(Nc2c3c(nc4ncnn24)CCC3)c1	16µM	0	0	10µM	?	21µM
O=C(NC(=S)NCCO)c1cn(-c2ccccc2)nc1-c1ccccc1	?	39.8µM	?	10µM	0	0
O=C(CCCCn1c(=O)c2ccccc2n(Cc2cccc(Cl)c2)c1=O)NCc1ccc2c(c1)OCO2	-	0	-	-	?	11.6µM
CC1Cc2cc(S(=O)(=O)CCC(=O)Nc3ccc(F)cc3)ccc2N1C(=O)C1CC1 (centres undefined)	-	0	-	-	?	?
COc1ccccc1/C=C/C(=O)NCCC1=CCCCC1	0[10 µM]	0	?	0	0	0
CCCn1nnnc1CN1CCCC1c1ccc(OCC)cc1 (centres undefined)	-	0	-	-	-	-
CC1(c2ccccc2)N(Cc2ncccn2)C(=O)OC12CCN(Cc1cccc(OC(F)(F)F)c1)CC2 (centres undefined)	-	0	-	-	-	-
CN1C(=O)/C(=C/c2cn(CC(=O)N3CCCCC3)c3ccccc23)NC1=S	?	0	0	11µM	0	0
CCCCN(CC)CCCNC(=O)c1ccc2c(c1)N(Cc1ccc(C)cc1)C(=O)c1ccccc1S2	-	?	-	-	5.8µM	5.2µM
Cc1ccc(NC(=O)Nc2cccs2)c(C)c1	-	0	-	-	15µM	?
CN(C)c1ccc(/C=C2\CCC/C(=C\c3ccccc3)C2=O)cc1	0	0	?	0	?	?
COc1ccc(CNC(=O)c2ccc(NC(=O)N3CCCCc4ccccc43)cc2)cc1	-	0	-	-	?	18µM
Cc1ccnc(NC(=O)c2ccc([N+](=O)[O-])s2)c1	?	?	?	0	16µM	?
COC[C@]1(O)CCN(S(=O)(=O)c2cccc(C(=O)O)c2)CC1(C)C	-	0	-	-	-	-

Screening results deposited in PubChem by National Center for Advancing Translational Sciences (NCATS).
